PubChem BioAssay (EPA / NIEHS)
Records with an inconclusive call do not appear. A structure can be active in one record and inactive in another. Active and inactive are the calls of the source. The calls were made as follows, unless noted: active = hit-call score of the fitted dose curve at least 0.9, where 1 is the maximum; inconclusive = response in the unintended direction; inactive = score below 0.9.

Experiments:
[1] = Tanguay_ZF_120hpf_YSE_legacy: (Legacy) Oregon State University Tanguay Lab 120 Hour Post-fertilization zebrafish Assay for Yolk Sac Edema (AID 2283634);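 as to AC50: actives raise the incidence of yolk sac edema above the DMSO baseline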
Procedure, shortened: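 Dechorionated Tropical 5D wild-type zebrafish embryos were exposed statically, one per well, from 6 to 120 hpf at 28C in 0.64% DMSO. Yolk sac edema was scored present/absent by brightfield at 120 hpf, and dead embryos were excluded.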

[2] = Tanguay_ZF_120hpf_EYE_legacy: (Legacy) Oregon State University Tanguay Lab 120 Hour Post-fertilization zebrafish Assay for Eye Malformation (AID 2283636);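 also: binary presence or absence of eye malformation scored by brightfield in 120 hpf larvae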
Procedure, shortened: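 5D wild-type embryos, pronase-dechorionated at 4 hpf; static exposure 6–120 hpf, 28C, dark; DMSO 0.64% final; 5uM trimethyltin chloride positive control. Binary eye-defect scoring at 120 hpf; dead embryos not scored.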

[3] = Tanguay_ZF_120hpf_JAW_legacy: (Legacy) Oregon State University Tanguay Lab 120 Hour Post-fertilization zebrafish Assay for Jaw Malformation (AID 2283638);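 as to AC50: active means more embryos with jaw malformation than DMSO controls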
Procedure, shortened: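 Dechorionated Tropical 5D wild-type zebrafish embryos, one per well, exposed statically from 6 hpf to 120 hpf at 28C in 0.64% DMSO. Jaw malformation was scored by brightfield microscopy as present or absent. It was not scored in dead embryos.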

[4] = Tanguay_ZF_120hpf_OTIC_legacy: (Legacy) Oregon State University Tanguay Lab 120 Hour Post-fertilization zebrafish Assay for Otic Vesicle Malformation (AID 2283639)
Procedure, shortened: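 Statically exposed wild-type 5D zebrafish embryos, kept sealed and dark at 28C through 120 hours post fertilization, were examined by brightfield microscopy for otic vesicle defects. Responses were recorded as present or absent and analysed relative to DMSO.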

[5] = Tanguay_ZF_120hpf_PE_legacy: (Legacy) Oregon State University Tanguay Lab 120 Hour Post-fertilization zebrafish Assay for Pericardial Edema (AID 2283640);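 as to AC50: potency for increased incidence of pericardial edema versus DMSO baseline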
Procedure, shortened: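 Tropical 5D wild-type zebrafish embryos were statically exposed until 120 hpf at 28C, with 0.64% DMSO final. Pericardial edema was scored by brightfield as present or absent; endpoints were not scored in dead embryos.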

[6] = Tanguay_ZF_120hpf_BRAI_legacy: (Legacy) Oregon State University Tanguay Lab 120 Hour Post-fertilization zebrafish Assay for Brain Malformation (AID 2283641)
Procedure, shortened: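 Tropical 5D wild-type zebrafish embryos exposed statically until 120 hpf at 28C, 0.64% DMSO final, sealed and dark. Brain malformation scored present/absent by brightfield at 120 hpf; dead embryos excluded. Trimethyltin chloride 5uM positive control.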

[7] = Tanguay_ZF_120hpf_SOMI_legacy: (Legacy) Oregon State University Tanguay Lab 120 Hour Post-fertilization zebrafish Assay for Somite Malformation (AID 2283647)
Procedure, shortened: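 Dechorionated Tropical 5D wild-type zebrafish embryos, one per well from 6 hpf, statically exposed at 28C to 120 hpf in 0.64% DMSO; somite malformation scored present/absent by brightfield; trimethyltin 5 uM positive control; dead embryos not scored.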

[8] = Tanguay_ZF_120hpf_PFIN_legacy: (Legacy) Oregon State University Tanguay Lab 120 Hour Post-fertilization zebrafish Assay for Pectoral Fin Malformation (AID 2283648);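 also: each larva judged yes or no for fin defect by brightfield with dead larvae skipped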
Procedure, shortened: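 Binary pectoral fin malformation call at 120 hpf by brightfield microscopy; 5D wild-type zebrafish, chorion removed at 4 hpf, one embryo per well from 6 hpf, static exposure at 28C; DMSO (0.64% final) as baseline.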

[9] = Tanguay_ZF_120hpf_CFIN_legacy: (Legacy) Oregon State University Tanguay Lab 120 Hour Post-fertilization zebrafish Assay for Caudal Fin Malformation (AID 2283649)
Procedure, shortened: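 Dechorionated Tropical 5D wild-type embryos, one per well from 6 hpf, static exposure to 120 hpf at 28C in 0.64% DMSO. Caudal fin malformation scored by brightfield as present/absent; not scored in dead embryos.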

[10] = Tanguay_ZF_120hpf_PIG_legacy: (Legacy) Oregon State University Tanguay Lab 120 Hour Post-fertilization zebrafish Assay for Pigmentation Malformation (AID 2283650)
Procedure, shortened: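 Brightfield scoring of pigmentation malformation at 120 hpf, recorded as binary present/absent per larva. Exposure: dechorionated 5D wild-type embryos, one per well, static from 6 hpf at 28C, final DMSO 0.64% (vol/vol). Dead embryos not scored.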

[11] = Tanguay_ZF_120hpf_CIRC_legacy: (Legacy) Oregon State University Tanguay Lab 120 Hour Post-fertilization zebrafish Assay for Circulatory Malformation (AID 2283651)
Procedure, shortened: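 Embryos are dechorionated at 4 hpf, plated one per well at 6 hpf, then held under static exposure at 28C until 120 hpf. Malformations are recorded as binary calls; mortality excludes other endpoints.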

[12] = Tanguay_ZF_120hpf_SWIM_legacy: (Legacy) Oregon State University Tanguay Lab 120 Hour Post-fertilization zebrafish Assay for Swim Bladder Malformation (AID 2283654);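 also: swim bladder malformation in each larva scored yes or no under brightfield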
Procedure, shortened: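 Tropical 5D embryos dechorionated at 4 hpf; 1 embryo/well from 6 hpf; static, sealed, dark exposure at 28C until 120 hpf; final DMSO 0.64%; 5uM trimethyltin chloride positive control; swim bladder defect recorded yes/no; dead embryos not scored.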

[13] = Tanguay_ZF_120hpf_TRUN_legacy: (Legacy) Oregon State University Tanguay Lab 120 Hour Post-fertilization zebrafish Assay for Truncated Body (AID 2283655)
Procedure, shortened: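 Dechorionated Tropical 5D wild-type embryos placed singly from 6 hpf and statically exposed to 120 hpf at 28C, final DMSO 0.64%. Truncated body scored as present/absent by brightfield; not scored in dead embryos.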

[14] = Tanguay_ZF_120hpf_NC_legacy: (Legacy) Oregon State University Tanguay Lab 120 Hour Post-fertilization zebrafish Assay for Notochord and Tail Malformation (AID 2283656)
Procedure, shortened: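 Binary scoring of notochord distortion by brightfield microscopy; embryos dying were not scored. Wild-type Tropical 5D embryos, chorion removed, exposed singly and statically from 6 to 120 hpf, 28C, sealed, 0.64% DMSO.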

[15] = Tanguay_ZF_120hpf_AXIS_legacy: (Legacy) Oregon State University Tanguay Lab 120 Hour Post-fertilization zebrafish Assay for Body Axis Malformation (AID 2283635);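 as to AC50: potency for an increased fraction of larvae scored with body axis malformation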
Procedure, shortened: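 Dechorionated wild-type Tropical 5D zebrafish embryos, one per well, statically exposed from 6 hpf to 120 hpf at 28C in 0.64% DMSO final. Body axis malformation scored present/absent by brightfield microscopy at 120 hpf; dead embryos excluded.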

[16] = read-out: solute carrier (SLC22A6), SLC22A6 (gene 9356); experiment: LTEA_HepaRG_SLC22A6: Life Technologies and Expression Analysis (LTEA) Assay for solute carrier (SLC22A6) using HepaRG (AID 2283653; active = hit-call score of the fitted dose curve at least 0.9, where 1 is the maximum; inactive = score below 0.9); conditions: mRNA level, 48 h; actives raise or lower the signal
Procedure, shortened: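 Differentiated HepaRG cells exposed 48 h in serum-free induction medium to 8 half-log concentrations, top 100 uM, in 0.5% DMSO; SLC22A6 mRNA by Fluidigm qRT-PCR normalized to ACTB, GAPDH, POLR2A, fitted bidirectionally versus DMSO.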

[17] = read-out: solute carrier (SLC10A1), SLC10A1 (gene 6554); experiment: LTEA_HepaRG_SLC10A1: Life Technologies and Expression Analysis (LTEA) Assay for solute carrier (SLC10A1) using HepaRG (AID 2283657; active = hit-call score of the fitted dose curve at least 0.9, where 1 is the maximum; inactive = score below 0.9); conditions: mRNA level, 48 h; actives raise or lower the signal
Procedure, shortened: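 HepaRG, 48 h exposure, 8-pt half-log curve from 100 uM in 0.5% DMSO, duplicates. Read-out: TaqMan qRT-PCR of SLC10A1 mRNA, normalized to three housekeeping genes. Gain/loss fit vs DMSO baseline.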

[18] = read-out: matrix metalloproteinase-1 (MMP1), MMP1 (gene 4312); experiment: LTEA_HepaRG_MMP1: Life Technologies and Expression Analysis (LTEA) Assay for matrix metalloproteinase-1 (MMP1) using HepaRG (AID 2283658; active = hit-call score of the fitted dose curve at least 0.9, where 1 is the maximum; inactive = score below 0.9); conditions: mRNA level, 48 h; actives raise or lower the signal
Procedure, shortened: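 Differentiated human HepaRG cells, 48 h post-plating in serum-free induction medium, were exposed 48 h to eight half-log concentrations topping at 100 uM in 0.5% DMSO, duplicate. MMP1 mRNA measured by Fluidigm TaqMan qRT-PCR, normalized to ACTB, GAPDH, POLR2A; bidirectional fits versus DMSO.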

[19] = Tanguay_ZF_120hpf_SNOU_legacy: (Legacy) Oregon State University Tanguay Lab 120 Hour Post-fertilization zebrafish Assay for Snout Malformation (AID 2283637)
Procedure, shortened: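 Binary brightfield scoring of snout malformation at 120 hpf. Dechorionated 5D wild-type embryos, one per well, static exposure from 6 hpf at 28C, sealed and dark; final DMSO 0.64% (vol/vol), DMSO as baseline; 5uM trimethyltin chloride positive control.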

[20] = read-out: kallikrein-3 (KLK3), KLK3 (gene 354); experiment: LTEA_HepaRG_KLK3: Life Technologies and Expression Analysis (LTEA) Assay for kallikrein-3 (KLK3) using HepaRG (AID 2283652; active = hit-call score of the fitted dose curve at least 0.9, where 1 is the maximum; inactive = score below 0.9); conditions: mRNA level, 48 h; actives raise or lower the signal
Procedure, shortened: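 KLK3 transcript levels were measured by TaqMan qRT-PCR with normalisation to three housekeeping genes. HepaRG cultures received chemicals for 48 h at up to 100 uM (half-log, 8 points, 0.5% DMSO vehicle), fitted in both directions against DMSO.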

Measured: AC50

CON(C)C(=O)Nc1ccc(Cl)c(Cl)c1
not listed: [15] | [16] | [17] | [18] | [19] | [20]
inactive: all other assays above

CNC(=O)ON=CC(C)(C)SC
active: [1] 3.47 µM | [15] 2.31 µM | [5] 2.81 µM | [13] 1.07 µM
not listed: [11] | [16] | [17] | [18] | [19] | [20]
inactive: all other assays above

CCCCOC(=O)c1ccccc1C(=O)OCCCC
not listed: [11] | [15] | [16] | [17] | [18] | [19] | [20]
inactive: all other assays above

CC(Oc1ccc(Cl)cc1Cl)C(=O)O (stereo not drawn)
inactive: [1] | [15] | [2] | [4] | [5] | [6] | [8] | [9] | [10] | [12] | [14]

COC(=O)N(OC)c1ccccc1COc1ccn(-c2ccc(Cl)cc2)n1
not listed: [11] | [16] | [17] | [18] | [19] | [20]
inactive: all other assays above

Cc1c(F)c(F)c(COC(=O)C2C(/C=C(\Cl)C(F)(F)F)C2(C)C)c(F)c1F (stereo not drawn)
active: [1] 1.79 µM | [2] 3.05 µM | [3] 2.75 µM | [4] 3.67 µM | [5] 5.03 µM | [6] 2.6 µM | [8] 3.13 µM | [10] 3.42 µM | [13] 2.36 µM
inactive: [7] | [9] | [12] | [14]

CO/C=C(/C(=O)OC)c1ccccc1Oc1cc(Oc2ccccc2C#N)ncn1
active: [1] 5.69 µM | [5] 5.47 µM | [17] 78.6 µM
inactive: [1] | [2] | [3] | [4] | [5] | [6] | [7] | [8] | [9] | [10] | [16] | [12] | [13] | [14] | [18]

Cc1ccc(-c2c(Cl)nc(C#N)n2S(=O)(=O)N(C)C)cc1
not listed: [11] | [15] | [16] | [17] | [18] | [19] | [20]
inactive: all other assays above

O=C(O)c1nc(Cl)ccc1Cl
not listed: [11] | [15] | [16] | [17] | [18] | [19] | [20]
inactive: all other assays above

CCON=C(CC)C1=C(O)CC(c2c(C)cc(C)cc2C)CC1=O (stereo not drawn)
not listed: [11] | [15] | [16] | [17] | [18] | [20]
inactive: all other assays above

CCCN(CCC)c1c([N+](=O)[O-])cc(S(N)(=O)=O)cc1[N+](=O)[O-]
not listed: [11] | [15] | [16] | [17] | [18] | [19] | [20]
inactive: all other assays above

O=C(O)COc1nc(Cl)c(Cl)cc1Cl
not listed: [11] | [14] | [16] | [17] | [18] | [20]
inactive: all other assays above

CCCCNC(=O)n1c(NC(=O)OC)nc2ccccc21
inactive: [4] | [5] | [7] | [8] | [9] | [12] | [13] | [14]
active: [1] 52.3 µM | [2] 72.8 µM | [19] 56.7 µM | [3] 59.2 µM | [10] 27.9 µM

CCc1nn(C)c(C(=O)NCc2ccc(C(C)(C)C)cc2)c1Cl
active: [1] 6 µM | [3] 4.39 µM | [5] 5.67 µM
not listed: [11] | [15] | [16] | [17] | [18] | [19] | [20]
inactive: all other assays above

COC(=O)c1ccccc1C(=O)OC
not listed: [11] | [15] | [16] | [17] | [18] | [19] | [20]
inactive: all other assays above

N#Cc1cc(Br)c(O)c(Br)c1
not listed: [11] | [15] | [16] | [17] | [18] | [19] | [20]
inactive: all other assays above

CCCC1COC(Cn2cncn2)(c2ccc(Cl)cc2Cl)O1 (stereo not drawn)
active: [1] 33.9 µM | [2] 26.9 µM | [19] 25.2 µM | [3] 25.2 µM | [5] 30.4 µM | [6] 30.2 µM
not listed: [11] | [16] | [17] | [18] | [20]
inactive: all other assays above

OC(c1ccc(Cl)cc1)(c1cncnc1)c1ccccc1Cl (stereo not drawn)
active: [17] 24.1 µM | [18] 59.8 µM
not listed: [11] | [13] | [15] | [19]
inactive: all other assays above

CCCCNC(=O)OCC#CI
not listed: [11] | [15] | [16] | [17] | [18] | [19] | [20]
inactive: all other assays above

COC(=O)C(C)Oc1ccc(Oc2ccc(Cl)cc2Cl)cc1 (stereo not drawn)
not listed: [15] | [16] | [17] | [18] | [19] | [20]
inactive: all other assays above

Cc1cc(Cl)ccc1OCC(=O)O
not listed: [11] | [14] | [15] | [16] | [17] | [18] | [20]
inactive: all other assays above

COc1nc(NC(C)C)nc(NC(C)C)n1
not listed: [11] | [15] | [16] | [17] | [18] | [19] | [20]
inactive: all other assays above

CCNc1nc(Cl)nc(NC(C)C)n1
not listed: [11] | [15] | [16] | [17] | [18] | [19] | [20]
inactive: all other assays above
